M1 ag: human M1 muscarinic receptor agonists, primary screen, Fluo-8 calcium fluorescence, CHO-K1 cells, HTS | AID 588814, 2011 | CHO-K1 hM1, agonist mode; 0% DMSO, 100% acetylcholine EC100 | activation, % at 3 µM | hit rate 0.33% among 360,000;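 active = activation above the run's mean compound activation plus 3 SD, cut at about 16% in these data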;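 also: peak over basal fluorescence ratio within a 140 s kinetic read after compound addition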
Target sequence (P11229 whole entry, looked up): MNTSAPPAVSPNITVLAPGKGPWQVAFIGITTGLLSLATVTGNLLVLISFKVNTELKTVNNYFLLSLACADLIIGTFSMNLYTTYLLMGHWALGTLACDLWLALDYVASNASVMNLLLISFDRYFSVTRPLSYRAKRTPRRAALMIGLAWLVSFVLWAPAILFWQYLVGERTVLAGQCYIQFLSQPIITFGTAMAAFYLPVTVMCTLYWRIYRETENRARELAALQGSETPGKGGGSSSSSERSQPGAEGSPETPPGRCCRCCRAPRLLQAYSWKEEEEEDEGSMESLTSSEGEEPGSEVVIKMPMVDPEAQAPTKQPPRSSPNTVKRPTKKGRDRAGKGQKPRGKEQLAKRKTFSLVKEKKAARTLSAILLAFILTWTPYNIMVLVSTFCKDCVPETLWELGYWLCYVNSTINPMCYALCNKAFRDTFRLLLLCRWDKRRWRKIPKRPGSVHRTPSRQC
M1 PAM parental: nonselective calcium activators in parental CHO-K1 cells, primary screen, counter-screen for M1 PAM project, cell-based, Fluo-8 calcium fluorescence, full deck, 1536-well; ATP EC20; 0% at ATP EC20, 100% at ATP max; activation, % at 3 µM; hit rate 0.02% among 360,000; AID 602247, 2012;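 active = activation above the run cutoff, the mean activation of all test compounds plus 3 SD, cut at about 40% in these data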;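 also: peak over basal fluorescence ratio in a 140 s read after ATP addition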
CHO-K1 Ca ag: counter-screen for M1 agonists: effect in parental CHO-K1 cells; Fluo-8 calcium fluorescence; scaled to maximal ATP response, vehicle zero; activation, % at 3 µM; hit rate 0.48% among 360,000; in the data active = activation above about 15%;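 also: untransfected CHO-K1 host cells lacking M1 receptor as counterscreen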
M1 PAM: human M1 muscarinic receptor positive allosteric modulators, primary screen, CHO-K1 cells, Fluo-8 calcium fluorescence, 1536-well; AID 588819, 2011; Muscarinic acetylcholine receptor M1 (Homo sapiens), P11229; hit rate 0.088% among 360,000; activation, % at 3 µM; CHO-K1 hM1, ACh EC20; 0% = ACh EC20, 100% = maximal ACh; in the data active = activation above about 19%, passing the limit was not always enough
CHO-K1 Ca antag: nonselective inhibitor or artifact in parental CHO-K1 cells. ATP-induced calcium, Fluo-8 fluorescence. inhibition, % at 3 µM. hit rate 0.6% among 360,000. AID 602250;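 active = inhibition above a per-plate cutoff, the plate's mean sample inhibition plus 3 SD, cut at about 24% in these data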
CHRM1 antagonist: human M1 muscarinic receptor antagonists, primary screen, CHO-K1 cells, Fluo-8 calcium fluorescence, 1536-well; inhibition, % at 3 µM; CHO-K1 hM1, ACh EC80 antagonist; hit rate 1.3% among 360,000;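 active = percent inhibition above its own plate's cutoff, namely the mean of that plate's compound wells plus 3 SD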;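 also: peak over basal fluorescence ratio during 140 s after agonist addition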
Large screens that a line does not name were inactive. Sampled rows, rich in hits. Any-hit rate of the full collection: about 2.3%.

COc1cccc(-c2ccc(NC(=O)C3CCCN(Cc4ccco4)C3)cc2)c1 (centres undefined)	none
O=C(NC(=S)Nc1ccc(F)c(Cl)c1)C1CC1	none
COc1ccc(NC(=O)C2CCN(S(=O)(=O)c3ccc(OC)c(OC)c3)CC2)c(OC)c1	CHO-K1 Ca antag 26
Cc1ccc(NC(=O)c2ccc(NCc3ccco3)c([N+](=O)[O-])c2)cc1Cl	none
O=C(COC(=O)C1CC2C=CC1C2)Nc1cccc(S(=O)(=O)N2CCCCCC2)c1 (centres undefined)	CHO-K1 Ca ag 16
COc1ccc(C2=NOC(Cn3c(Cc4ccc(Cl)cc4)nc4c3c(=O)n(C)c(=O)n4C)C2)cc1 (centres undefined)	CHRM1 antagonist 31
FC(F)(F)c1ccc(-c2cccc3c2C2CC3CCN2Cc2ccc3c(c2)OCO3)cc1 (centres undefined)	none
Cc1ccc(CN(C)C[C@@H]2OCc3cnnn3CCCC(=O)N([C@H](C)CO)C[C@H]2C)cc1	none
COc1ccc(-c2cc(C3CCN(Cc4ccc([N+](=O)[O-])cc4)CC3)[nH]n2)cc1	none
CNC(=O)Nc1cccc(C(F)(F)F)c1	none
COc1ccc(NC(=O)C2CCN(c3nc(-c4ccc(OC)cc4)no3)CC2)cc1	none
O=C(Nc1ccccc1)Nc1ccc(S(=O)(=O)N2CCCCC2)cc1	CHO-K1 Ca antag 24
O=C(Nc1cc(F)c(Br)cc1F)c1ccc(Cl)cc1	CHRM1 antagonist 39
CCCc1nnc(NC(=O)CCC(=O)N2CCN(Cc3ccc(OC)c(F)c3)CC2)s1	CHRM1 antagonist 49
CC(C(=O)NCc1ccco1)c1ccc([N+](=O)[O-])cc1 (centres undefined)	CHO-K1 Ca antag 25
O=C(COC(=O)c1c2c(nc3ccccc13)/C(=C\c1cccs1)CCC2)Nc1ccccc1	CHRM1 antagonist 32
CCc1c(C)nc(SCC(=O)N2CCCCC2C)[nH]c1=O (centres undefined)	none
Cc1c(-c2ccccc2)c(-c2ccc(OCCN(C)C)cc2)n2ccccc12	none
COc1ccc(NC(=S)N2CCC(C(=O)c3ccc(Cl)cc3)CC2)cc1	none
Nc1ccc(N(CCO)CCO)cc1	CHO-K1 Ca antag 100
COc1ccccc1NC(=O)N1CCc2[nH]c3ccc(F)cc3c2C1	M1 ag 26
COc1cccc(N2CCN(C(=S)NCc3ccco3)CC2)c1	CHO-K1 Ca antag 25.8
COc1ccc(CCn2nnnc2C(CC(C)C)N2CCN(c3ncccn3)CC2)cc1OC (centres undefined)	CHO-K1 Ca antag 36.8
Cc1ccc(C)[n+](CC(=O)c2ccc(-c3ccccc3)cc2)c1	CHRM1 antagonist 44
O=C(Nc1cccc(F)c1)Nc1cccc(Cl)c1	CHO-K1 Ca ag 16, CHO-K1 Ca antag 30, CHRM1 antagonist 43
Cc1ccc(S(=O)(=O)N2C[C@H]3C(=O)C[C@@H](c4ccc(Cl)cc4)N(S(=O)(=O)c4ccc(C)cc4)[C@H]3C[C@H]2c2cccc3ccccc23)cc1	CHO-K1 Ca antag 30
COc1ccc(-c2csc(NC(=O)CSCc3c(C)noc3C)n2)cc1OC	none
Cn1c(=S)[nH]c(=O)c2ncc(=O)[nH]c21	none
CCN(CC)C(=O)CCNS(=O)(=O)c1ccc(C)cc1	CHO-K1 Ca antag 28
Cc1c(C(=O)N2CCN(c3ccccn3)CC2)oc2c1C(=O)CC(C)(C)C2	none
CCOC(=O)Cn1c(=O)oc2cc(S(=O)(=O)Nc3ccc(F)cc3)ccc21	M1 ag 30.6
N#Cc1ccc(CSc2nnc(-c3c[nH]c4ccccc34)n2-c2ccccc2)cc1	none
Cc1cccc(NS(=O)(=O)c2ccc(C)c(C(=O)NCC(c3ccco3)N3CCCCC3)c2)c1 (centres undefined)	none
COc1ccc(S(=O)(=O)N2CCCCC2)cc1	CHO-K1 Ca antag 27
CC(=O)Nc1sc2c(c1C(c1ccccc1Cl)N1CCN(CCO)CC1)CCCC2 (centres undefined)	CHRM1 antagonist 45.1
O=C(CCCSc1nc2ccccc2[nH]1)NCc1ccc(Cl)cc1	none
